Source: PubChem (National Center for Advancing Translational Sciences (NCATS))
SW480 rereplic: DNA re-replication induction in SW480 cells; SW480 DNA re-replication, Hoechst DNA content imaging, 48 h; Potency, µM (highest dose often 46.1 µM), actives largely listed as activators; 340,000 compounds, 1.8% hits; also: nearly all actives have a fitted effect of over 55% in size
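First, 250 cells per well were seeded. Next, compound or vehicle (23 nL) was pinned in, plates sat 48 hr at 37 C. Finally Hoechst was added for 40 min before fluorescence scanning.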
Vif-APOBEC3F blk: inhibitors of Vif-A3F interaction; HeLa A3F-eYFP + Vif (tagged APOBEC3F with the HIV-1 protein that degrades it), YFP fluorescence increase; Potency, µM (highest dose often 46.1 µM); 390,000 compounds, 0.2% hits; AID 602313; also: nearly all actives have a fitted effect of over 65% in size
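HeLa cells stably expressing A3F-eYFP plus Vif, plated and incubated overnight at 37 deg C, then exposed to compounds overnight at 37 deg C. Blocked degradation read as raised yellow fluorescence (Ex 488/Em 500-530).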
Giardia killer: kills Giardia lamblia; Giardia lamblia trophozoite viability; activity change, % at 7.66 µM, hits read low; 340,000 compounds, 0.15% hits; AID 540267; in the data active = activity change below about -80%; inconclusive = between about -30% and that limit;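 also: parasites exposed to compound for two days anaerobically before the ATP read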
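Killing of trophozoites was scored by loss of ATP luminescence after a 48 hrs anaerobic exposure to compounds at 37 deg C, using 100 cells per well.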
MCF10A rereplic: inducers of DNA re-replication in MCF 10A breast cells. MCF 10A DNA re-replication, Hoechst nuclear intensity, 48 h. Potency, µM (titrated, usually from 46.1 µM), hits mostly activators. 350,000 compounds, 2.9% hits. AID 624296; also: nearly all actives have a fitted effect of over 50% in size
IL-1B inflam inh: inhibitors of inflammasome signaling (IL-1 beta secretion) | THP-1 LPS/ATP IL-1B secretion, AlphaLISA, 16 h; hits give low values | activity change, % at 57.5 µM | 360,000 compounds, 4.7% hits | AID 743279; in the data active = activity change below about -50%; inconclusive = mostly about -30% to -49%
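THP-1 cells pretreated 1 hr with compounds (up to 57.5 uM final), then stimulated with LPS (250 ng/mL final) plus ATP (1.25 mM final); secreted IL-1B measured by AlphaLISA after 16 hr, decreased signal indicating inhibition.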
Vif-APOBEC3G blk: Vif-A3G binding inhibition. Q9HC16. HeLa A3G-eYFP + Vif (tagged APOBEC3G with the HIV-1 protein that degrades it), YFP fluorescence, overnight. Potency, µM (highest dose often 46.1 µM), usual class: inhibitors. 410,000 compounds, 0.076% hits. AID 602310; also: nearly all actives have a fitted effect of over 60% in size
Target sequence (Q9HC16 whole entry, looked up): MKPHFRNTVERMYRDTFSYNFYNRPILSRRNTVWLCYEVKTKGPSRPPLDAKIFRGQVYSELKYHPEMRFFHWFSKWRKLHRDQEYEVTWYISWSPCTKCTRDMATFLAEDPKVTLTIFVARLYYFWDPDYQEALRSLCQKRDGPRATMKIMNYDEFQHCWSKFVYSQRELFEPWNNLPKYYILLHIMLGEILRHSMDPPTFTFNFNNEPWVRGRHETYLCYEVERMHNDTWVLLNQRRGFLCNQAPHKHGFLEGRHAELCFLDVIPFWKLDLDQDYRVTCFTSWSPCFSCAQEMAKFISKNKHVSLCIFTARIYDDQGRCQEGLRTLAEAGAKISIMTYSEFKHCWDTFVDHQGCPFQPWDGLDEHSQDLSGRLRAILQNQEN
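HeLa cells stably expressing Vif and C-terminally eYFP-tagged A3G, seeded overnight at 37 deg C, then exposed to compound by pintool overnight at 37 deg C. Rise in yellow fluorescence (Ex 488/Em 500-530, Acumen) marks blocked Vif-driven A3G degradation.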
Large screens that a line does not name were inactive. Most compounds without a hit are left out; they make up all but 6.9% or so of the library. Unless noted, calls follow the shape of the dose curve; as a rule, active = well fitted curve in the direction sought with a large enough effect; inconclusive = small, poorly fitted or top-dose-only effect, or another doubt; inactive = no such curve, though single readings can be large; an effect the other way counts as inactive or inconclusive.

Cc1ccc(Cl)cc1N1CCN(CCCNC(=O)Cn2ncc3c([nH]c4ccccc43)c2=O)CC1	none (no result: SW480 rereplic, Giardia killer, MCF10A rereplic, IL-1B inflam inh)
O=C(Nc1nnc(S(=O)(=O)N2CCCC2)s1)c1ccccc1Cl	none
Cc1ccc(NC(=O)c2ccc(C)cc2)cc1	Giardia killer inconclusive, MCF10A rereplic inconclusive
Cc1cc2oc(C(=O)NCc3ccccc3)cc(=O)c2cc1C	SW480 rereplic 8.2µM
CCc1ccc(CNC(=O)c2ccc3c(c2)nc2n3CCCCC2)cc1	none (no result: SW480 rereplic, Giardia killer, MCF10A rereplic, IL-1B inflam inh)
O=C(CN1C(=O)COc2ccc(S(=O)(=O)NC3CCCC3)cc21)NCc1ccc(Cl)cc1	none (no result: SW480 rereplic, Giardia killer, MCF10A rereplic, IL-1B inflam inh)
CC1=C/C(=N\OS(=O)(=O)c2ccccc2)C(C(C)C)=CC1=O	SW480 rereplic 3.7µM, MCF10A rereplic 4.1µM, IL-1B inflam inh -95
Cc1ccc(CNC(=O)C2CCCN(S(=O)(=O)c3c(C)noc3/C=C/N(C)C)C2)cc1 (centres undefined)	MCF10A rereplic 15µM
COc1ccc2c(c1)OC[C@H]1[C@H]2N2C(=O)c3ccc(F)cc3NC(=O)[C@@]2(C)[C@H]1c1ccccc1	SW480 rereplic inconclusive, MCF10A rereplic inconclusive, IL-1B inflam inh -54
CCOc1ccccc1NC(=O)CSc1n[nH]c(=O)n1-c1ccccc1	none
N#Cc1nc(COc2ccc(-c3ccccc3)cc2)oc1NCCCN1CCOCC1	SW480 rereplic inconclusive, MCF10A rereplic 11µM, IL-1B inflam inh inconclusive
CCOC(=O)C(C)(C)N(Cc1ccc(Cl)cc1)S(=O)(=O)c1ccc(Cl)c([N+](=O)[O-])c1	SW480 rereplic inconclusive, MCF10A rereplic 13µM (no result: Vif-APOBEC3F blk, Giardia killer, IL-1B inflam inh, Vif-APOBEC3G blk)
C(=Nc1cnc2ccccc2c1)c1ccnc2ccccc12	none (no result: SW480 rereplic, Vif-APOBEC3F blk, Giardia killer, MCF10A rereplic, IL-1B inflam inh)
O=C(Nc1cccnc1)c1c(F)c(F)c(F)c(F)c1F	none
COC(=O)[C@@]1(Cc2ccc(F)cc2)[C@H]2C(CC(=O)C(=O)N3CCCC3)C(=O)C[C@H]2CN1C(=O)c1ccccc1 (some centres undefined)	IL-1B inflam inh -70 (no result: SW480 rereplic, Vif-APOBEC3F blk, Giardia killer, MCF10A rereplic, Vif-APOBEC3G blk)
C[n+]1cc(C(=O)N2CCCCC2)ccc1/C=C/c1c[nH]c2ccccc12	Vif-APOBEC3F blk inconclusive, Vif-APOBEC3G blk 11.2µM
O=C(NCC(c1ccco1)N1CCCCC1)c1ccc(COc2ccc(Cl)cc2)cc1 (centres undefined)	SW480 rereplic inconclusive, MCF10A rereplic inconclusive, IL-1B inflam inh -75
Cc1cccn2c(=O)c(/C=C(\C#N)C(=O)NC3CCS(=O)(=O)C3)c(Oc3ccc(F)cc3)nc12 (centres undefined)	SW480 rereplic inconclusive, MCF10A rereplic inconclusive
CCCOc1ccccc1C1CC(=O)NC2=C1C(=O)CCC2 (centres undefined)	SW480 rereplic 12µM, MCF10A rereplic 10µM, Vif-APOBEC3G blk inconclusive
Cc1ccccc1CN1Cc2cccc3c2[C@H](C=CC3)CC1=O	none (no result: SW480 rereplic, Vif-APOBEC3F blk, Giardia killer, MCF10A rereplic, IL-1B inflam inh)
COc1ccc(CNC(=O)C(=O)NCC(c2ccco2)S(=O)(=O)c2ccc(Cl)cc2)cc1 (centres undefined)	none (no result: SW480 rereplic, Giardia killer, MCF10A rereplic, IL-1B inflam inh)
CCN(CC)S(=O)(=O)c1ccc(NC(=O)c2c(C)oc3ncnc(N4CCOCC4)c23)cc1	none (no result: SW480 rereplic, Giardia killer, MCF10A rereplic, IL-1B inflam inh)
C/C(=N\NC(=O)c1ccccc1O)c1ccc(Br)s1	none (no result: SW480 rereplic)
COc1ccc(N=C2NC(=O)/C(=C/c3ccc(O)c(OC)c3)S2)cc1	SW480 rereplic 23µM, Vif-APOBEC3F blk inconclusive, MCF10A rereplic inconclusive, IL-1B inflam inh -67, Vif-APOBEC3G blk inconclusive
Cc1oc2ncn(CC(C)C)c(=O)c2c1C(=O)NCCCN(Cc1ccccc1)C(C)C	none (no result: SW480 rereplic, Giardia killer, MCF10A rereplic, IL-1B inflam inh)
COc1ccc(OC)c(S(=O)(=O)NCCc2sc(C)nc2C)c1	none (no result: SW480 rereplic, Giardia killer, MCF10A rereplic, IL-1B inflam inh)
O=C(NCCO)c1cc2c([nH]c3ccccc32)c(-c2ccc(F)cc2)n1	MCF10A rereplic inconclusive, IL-1B inflam inh -93
